Source: PubChem BioAssay (NCATS)
Results filed as inconclusive are left out. Calls of active or inactive are those of the source. Calls come from the whole dose curve; as a rule, active = well fitted curve in the direction sought with a large enough effect; inconclusive = small, poorly fitted or top-dose-only effect, or another doubt; inactive = no such curve, though single readings can be large; an effect the other way counts as inactive or inconclusive.

How the values were obtained:
[1] = biological target: Cytochrome P450 2D6 (Homo sapiens) (UniProt P10635); experiment: qHTS for inhibitors of CYP2D6 against the NCATS DSHEA and TCM libraries (AID 1919972); note: % is set by controls: 0 for no effect and ±100 for the full control effect
Sequence of Cytochrome P450 2D6 (Homo sapiens) (P10635 whole entry, looked up): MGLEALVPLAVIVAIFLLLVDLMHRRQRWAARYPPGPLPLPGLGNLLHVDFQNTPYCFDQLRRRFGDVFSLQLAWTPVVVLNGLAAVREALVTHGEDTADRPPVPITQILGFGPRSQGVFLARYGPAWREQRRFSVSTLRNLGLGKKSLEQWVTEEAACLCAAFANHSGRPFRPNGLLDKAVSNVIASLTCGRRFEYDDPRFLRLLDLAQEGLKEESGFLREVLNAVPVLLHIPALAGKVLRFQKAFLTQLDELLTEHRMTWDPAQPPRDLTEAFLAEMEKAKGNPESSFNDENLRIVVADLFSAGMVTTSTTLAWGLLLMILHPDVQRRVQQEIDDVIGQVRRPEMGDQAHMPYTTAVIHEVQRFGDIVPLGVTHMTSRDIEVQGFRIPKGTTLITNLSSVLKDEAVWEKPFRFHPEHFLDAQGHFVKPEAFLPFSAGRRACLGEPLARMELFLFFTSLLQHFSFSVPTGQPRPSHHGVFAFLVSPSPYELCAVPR
Procedure, shortened: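 Steps: enzyme plus luciferin substrate dispensed; test substances pinned; 15 min RT; 1x NADPH regenerating solution added, 30–45 min RT protected from light; detection reagent, 30 min RT; luminescence measured. Minus-enzyme wells as background.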

[2] = biological target: Cytochrome P450 2C9 (Homo sapiens) (UniProt P11712); experiment: qHTS for inhibitors of CYP2C9 against the NCATS DSHEA and TCM libraries (AID 1919973);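 note: luminogenic pro-luciferin CYP2C9 substrate turned into luciferin with NADPH regeneration; series mostly up to about 34 µM; % is set by controls: 0 for no effect and ±100 for the full control effect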
Sequence of Cytochrome P450 2C9 (Homo sapiens) (P11712 whole entry, looked up): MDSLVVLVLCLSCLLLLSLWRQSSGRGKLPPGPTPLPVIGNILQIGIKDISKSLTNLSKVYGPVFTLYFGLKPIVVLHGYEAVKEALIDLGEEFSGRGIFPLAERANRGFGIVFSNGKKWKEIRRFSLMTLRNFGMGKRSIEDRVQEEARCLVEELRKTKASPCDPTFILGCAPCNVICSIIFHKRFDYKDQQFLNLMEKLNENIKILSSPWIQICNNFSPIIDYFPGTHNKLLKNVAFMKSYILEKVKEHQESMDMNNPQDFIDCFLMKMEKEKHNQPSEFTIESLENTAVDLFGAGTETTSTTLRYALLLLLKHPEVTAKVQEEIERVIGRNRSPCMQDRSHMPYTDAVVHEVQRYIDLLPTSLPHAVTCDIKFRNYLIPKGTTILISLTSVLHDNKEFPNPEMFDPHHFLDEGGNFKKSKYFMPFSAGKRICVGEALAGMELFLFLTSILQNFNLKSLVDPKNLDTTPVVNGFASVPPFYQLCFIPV
Procedure, shortened: (§1)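 Light output from converted D-luciferin reports remaining CYP activity. Compounds preincubate with enzyme and substrate for 15 min; NADPH regeneration (1x final) runs the reaction for 30-45 min.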

[3] = biological target: Cytochrome P450 2C19 (Homo sapiens) (UniProt P33261); experiment: qHTS for inhibitors of CYP2C19 against the NCATS DSHEA and TCM libraries (AID 1919974);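 note: luminescence from luciferin released by CYP2C19 oxidation of a pro-luciferin substrate; % is set by controls: 0 for no effect and ±100 for the full control effect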
Sequence of Cytochrome P450 2C19 (Homo sapiens) (P33261 whole entry, looked up): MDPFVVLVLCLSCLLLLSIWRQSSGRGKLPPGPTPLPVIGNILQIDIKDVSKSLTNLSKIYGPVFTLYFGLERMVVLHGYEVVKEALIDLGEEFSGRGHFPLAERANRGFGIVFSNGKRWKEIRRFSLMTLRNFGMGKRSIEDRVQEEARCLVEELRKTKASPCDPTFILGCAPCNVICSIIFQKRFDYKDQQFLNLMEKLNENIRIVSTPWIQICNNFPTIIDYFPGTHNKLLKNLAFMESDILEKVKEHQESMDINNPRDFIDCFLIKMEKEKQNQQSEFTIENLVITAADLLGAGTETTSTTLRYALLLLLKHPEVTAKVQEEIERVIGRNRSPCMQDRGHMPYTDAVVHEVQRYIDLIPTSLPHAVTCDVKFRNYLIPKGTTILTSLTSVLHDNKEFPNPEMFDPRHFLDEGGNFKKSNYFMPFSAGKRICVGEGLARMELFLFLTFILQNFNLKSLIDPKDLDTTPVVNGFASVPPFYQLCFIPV
Procedure, shortened: as §1

[4] = KB-3-1 P-gp reporter qHTS against the NCATS DSHEA and TCM libraries (AID 1919975); note: 0% is about no effect
Procedure, shortened: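 KB-3-1 parental line, 1536-well qHTS: cells seeded, ~4 h attachment, pintool compound addition, ~72 h at 37C, then CellTiter-Glo, 30 min RT, luminescence. Concentration-response format.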

[5] = biological target: Cytochrome P450 1A2 (Homo sapiens) (UniProt P05177); experiment: qHTS for inhibitors of CYPIA2 against the NCATS DSHEA and TCM libraries (AID 1919976);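 note: light from luciferin formed by CYP1A2 from a pro-luciferin substrate; series mostly up to about 37 µM; % is set by controls: 0 for no effect and ±100 for the full control effect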
Sequence of Cytochrome P450 1A2 (Homo sapiens) (P05177 whole entry, looked up): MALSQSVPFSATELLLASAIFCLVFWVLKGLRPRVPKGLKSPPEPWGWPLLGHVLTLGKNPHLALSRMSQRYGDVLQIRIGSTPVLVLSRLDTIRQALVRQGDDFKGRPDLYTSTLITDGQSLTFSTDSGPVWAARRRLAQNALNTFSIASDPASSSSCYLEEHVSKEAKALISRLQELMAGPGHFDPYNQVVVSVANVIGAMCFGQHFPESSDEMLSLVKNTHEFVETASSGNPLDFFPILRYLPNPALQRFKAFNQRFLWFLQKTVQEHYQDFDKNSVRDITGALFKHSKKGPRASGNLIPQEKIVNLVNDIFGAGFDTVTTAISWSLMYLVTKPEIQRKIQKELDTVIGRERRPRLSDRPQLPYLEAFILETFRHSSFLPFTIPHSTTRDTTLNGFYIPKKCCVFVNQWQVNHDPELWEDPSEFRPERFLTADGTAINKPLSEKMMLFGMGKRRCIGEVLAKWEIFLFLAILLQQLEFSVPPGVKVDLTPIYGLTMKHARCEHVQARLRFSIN
Source text: Assay Development and Screening Technology Laboratory (ADST)
National Center for Advancing Translational Sciences (NCATS), Rockville, MD
National Institute of Health (NIH), Bethesda, Maryland
Dietary Supplements and Natural Products have minor oversight of their safety and efficacy. We assembled a collection of Dietary Supplements and Natural Products (DSNP) as well as Traditional Chinese Medicinal (TCM) Plant extracts, which were screened against an in vitro panel of assays, including a liver cytochrome p450 enzyme panel, CAR/PXR signaling pathways, and P-gp transporter assays, to assess their activity. This pipeline facilitated the interrogation of Natural Product-Drug Interaction (NaPDI) through prominent metabolizing pathways. In addition, we compared the activity profiles of the DSNP/TCM substances with those of an approved drug collection. Many of the approved drugs have well-annotated mechanisms of action (MOA) while the MOAs for most of the DSNP and TCM samples remain unknown. […] Overall, we highlight four significant bioactivity profiles (measured by p-values) as examples of this prediction. […] To profile potential P-gp activity, a differential cell viability was measured against two cell lines: a parental KB-3-1 human cervical adenocarcinoma cell line and the drug-resistant subline KB-8-5-11 that overexpresses P-gp. […]
9; Read; Luminescence; ViewLux plate reader. […]

[6] = qHTS Counterscreen for compound interference against the NCATS DSHEA and TCM libraries (AID 1919978); details: firefly luciferase detection reagent interference, luminescence;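 note: compounds preincubated with 1 µM D-luciferin or buffer before detection reagent; % of control where 0% means no effect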
Procedure, shortened: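 Compounds, titrated from 19.5 nM to 39.8 uM final, were pinned onto 1 uM D-luciferin or plain 100 mM potassium phosphate. After 15 min at room temperature, luciferin detection reagent was added for 30 min before the luminescence read.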

[7] = Dual reporter qHTS for agonist of Pregnane X Receptor (hPXR) against the NCATS DSHEA and TCM libraries: Fluorescence readout (AID 1920058); note: 0% is about no effect
Procedure, shortened: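 Measures viability of the PXR reporter HepG2 line by protease-substrate fluorescence (405/540 nm), taken 1 h after CellTiter-Fluor addition. Substances are tested as concentration series over a ~24 h exposure, with rifampicin as agonist control.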

[8] = biological target: Nuclear receptor subfamily 1 group I member 2 (Homo sapiens) (UniProt O75469); experiment: Dual reporter qHTS for agonist of Pregnane X Receptor (hPXR) against the NCATS DSHEA and TCM libraries: Luminescence readout (AID 1920059); note: 0% is about no effect
Sequence of Nuclear receptor subfamily 1 group I member 2 (Homo sapiens) (O75469 whole entry, looked up): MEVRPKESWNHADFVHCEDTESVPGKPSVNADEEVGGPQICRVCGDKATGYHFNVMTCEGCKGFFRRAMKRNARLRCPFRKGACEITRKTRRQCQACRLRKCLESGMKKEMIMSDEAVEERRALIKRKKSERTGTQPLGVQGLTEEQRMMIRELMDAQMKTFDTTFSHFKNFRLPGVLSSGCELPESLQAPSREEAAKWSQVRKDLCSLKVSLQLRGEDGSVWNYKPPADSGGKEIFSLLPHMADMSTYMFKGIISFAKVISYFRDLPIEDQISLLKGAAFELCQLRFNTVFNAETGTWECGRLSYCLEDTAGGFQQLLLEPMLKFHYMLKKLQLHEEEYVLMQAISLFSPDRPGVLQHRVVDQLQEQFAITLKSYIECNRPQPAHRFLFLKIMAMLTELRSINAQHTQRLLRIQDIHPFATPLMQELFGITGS
Procedure, shortened: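 hPXR-LucHepG2 cells in phenol red-free DMEM with 5% charcoal-stripped FBS, 2000 cells/well, attached 5 h, then exposed 24 h at 37C to compounds; rifampicin as positive agonist control (2.8 nM–92 uM). Luciferase luminescence read.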

[9] = biological target: Nuclear receptor subfamily 1 group I member 2 (Homo sapiens) (UniProt O75469); experiment: Dual reporter qHTS for antagonist of Pregnane X Receptor (hPXR) against the NCATS DSHEA and TCM libraries: Luminescence Readout (AID 1920060);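 note: HepG2 cells carrying hPXR luciferase reporter stimulated with rifampicin at 2 µM; 0% is about no effect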
Procedure, shortened: (§2)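 hPXR-Luc HepG2 cells exposed 24 h at 37 C to compounds with 2 uM rifampicin in antagonist mode; luciferase luminescence measured by ONE-Glo, with CellTiter-Fluor viability read beforehand.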

[10] = Dual reporter qHTS for antagonist of Pregnane X Receptor (hPXR) against the NCATS DSHEA and TCM libraries: Fluorescence Readout (AID 1920061); note: 0% is about no effect
Procedure, shortened: as §2

Measured: max response

OC1C(O)C(O)C(O)C(O)C1O (stereo not drawn)
inactive: [1] | [2] | [3] | [4] | [5] | [6] 2.31% | [7] | [8] | [9] | [10]

CCCCCCCCCCCCCCCC(=O)O
inactive: [1] | [3] | [4] | [6] 2.55% | [7] | [8] | [9] | [10]
